The test system of assay [1] is PRMT1 (protein arginine N-methyltransferase 1). Briefly: PRMT1 binders on small-molecule microarrays, primary screen, biochemical, small-molecule microarray, 635 nm fluorescence (AID 1088).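 Note: binding of Prmt1 protein to compounds spotted on small-molecule microarray slides.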 The conditions noted are these: small-molecule microarray binding, higher = more signal.
A short description of assay [2]: yeast growth modulation, basal conditions, primary screen, YJM789 clinical isolate, OD600, 24 h (AID 1089).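 Note: growth of clinical yeast isolate S. cerevisiae YJM 789 seeded 1000 cells per well; test concentration not given here.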 The note with it: S. cerevisiae YJM789 growth, higher = more signal, called active from +8 up or from −8 down.
A short description of assay [3]: fission yeast growth modulation, primary screen, strain 972, OD600, 24 h, no modulator (AID 1090).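 Note: basal condition with compound alone and no growth modifier present; test concentration not given here.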 The conditions noted are these: S. pombe 972 growth, higher = more signal, called active from +8 up or from −8 down.
The nature of assay [4]: S. cerevisiae growth modulation with rapamycin, primary screen, strain BY4716, OD600, 96 h (AID 1091). Note: test concentration not given here. The conditions noted are these: higher = more signal, called active from +8 up or from −8 down.
Assay [5] has as its target Torsin-1A-interacting protein 2 (Homo sapiens) (UniProt Q8NFQ8). Briefly: LULL1 binders on small-molecule microarray, primary screen, cell lysate, human LULL1 lysate, 635/667 nm fluorescence (AID 1092).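 Note: probe is lysate of COS7 cells overexpressing human LULL1; score merges per-feature 667 nm fluorescence with signal-to-noise.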 The note with it: hLULL1 lysate binding, 635 nm fluorescence, higher = more signal.
The nature of assay [6]: E. coli growth modulation, two-sided OD650, primary screen, E. coli filamentation project, strain DRC41, 24 h (AID 1093).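 Note: MC1000 strain lacking acrAB efflux and sulA so SOS filamentation is blocked; test concentration not given here.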 The conditions noted are these: OD650, 24 h, higher = more signal, called active from +8 up or from −8 down.
Assay [7] is described as follows: small-molecule microarray binders of probe aLefty2, primary screen, biochemical, biotinylated probe, 635/667 nm fluorescence (AID 1094).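 Note: score merges spot fluorescence near 667 nm with spot signal-to-noise ratio.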 The conditions noted are these: higher = more signal.
The subject of assay [8] is Noggin (protein binding on small-molecule microarray). Briefly: Noggin binders on small-molecule microarray, primary screen, biochemical, 635/667 nm fluorescence (AID 1095).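 Note: score merges 667 nm feature fluorescence with signal to noise over triplicate slides.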 The note with it: 635 nm fluorescence, higher = more signal.
Assay [9] has as its target Neurogenic locus notch homolog protein 3 (Homo sapiens) (UniProt Q9UM47). The assay can be described thus: NOTCH3 binders on small-molecule microarray, primary screen, biochemical, 635/667 nm fluorescence (AID 1096). The conditions noted are these: NOTCH3 binding, 635 nm fluorescence, higher = more signal.
Assay [10] can be described thus: small-molecule microarray binders of probe aEGFR, primary screen, biochemical, biotinylated probe, 635/667 nm fluorescence (AID 1097).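 Note: probe is a biotinylated anti-EGFR antibody binding compounds printed on slides; score combines fluorescence near 667 nm and signal to noise of each spot.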 The note with it: higher = more signal.
For assay [11], the system named is Plasmodium falciparum Sir2 (PF13_0152, Sir2A). The assay can be described thus: pfSir2 binders on small-molecule microarrays, primary screen, biochemical, small-molecule microarray, 635 nm fluorescence (AID 1098).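 Note: score merges spot fluorescence intensity with its signal-to-noise ratio.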 The conditions noted are these: small-molecule microarray binding, fluorescence 635 nm; higher = more signal.
The nature of assay [12]: small-molecule microarray binders of probe aDKK1, primary screen, biochemical, biotinylated probe, 635/667 nm fluorescence (AID 1099).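 Note: score merges 667nm spot fluorescence with signal to noise across triplicate slides; reference of the scale not given here.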 The conditions noted are these: higher = more signal.
A short description of assay [13]: small-molecule microarray binders of probe aCHRDL2, primary screen, biochemical, biotinylated probe, 635/667 nm fluorescence (AID 1100). The note with it: higher = more signal.
Assay [14] in a line: splicing luciferase reporter signal modulators, primary screen, spliceosome inhibition project, cell-based, HEK293, splice +/- reporter (AID 1101).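 Note: HEK293 cells carrying a splicing-competent luciferase reporter gene; test concentration not given here.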 The conditions noted are these: luminescence, 24 h, higher = more signal, called active from +8 up or from −8 down. (A reporter such as luciferase makes a cellular process visible.)
The target in assay [15] is Fibroblast growth factor 10 (Homo sapiens) (UniProt O15520). The assay can be described thus: FGF10 binders on small-molecule microarrays, primary screen, biochemical, small-molecule microarray, 635 nm fluorescence (AID 1102). The note with it: FGF10 binding, fluorescence 635 nm, higher = more signal.
Fibroblast growth factor 10 (Homo sapiens), sequence (O15520 whole entry, looked up): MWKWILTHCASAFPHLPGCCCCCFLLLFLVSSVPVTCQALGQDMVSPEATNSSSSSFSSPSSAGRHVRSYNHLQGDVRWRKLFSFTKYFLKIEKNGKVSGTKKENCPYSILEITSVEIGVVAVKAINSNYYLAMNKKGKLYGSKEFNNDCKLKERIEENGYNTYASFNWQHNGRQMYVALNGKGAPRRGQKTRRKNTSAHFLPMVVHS
For assay [16], the system named is glycogen synthase kinase-3 (GSK3A per assay name; protocol says GSK3B). Briefly: GSK3 binders on small-molecule microarrays, primary screen, biochemical, small-molecule microarray, 635 nm fluorescence, GSK3A (AID 1103). Note: the record names both GSK3A and GSK3B. The note with it: small-molecule microarray binding, fluorescence 635 nm; higher = more signal.
Assay [17] deals with Epidermal growth factor receptor (Homo sapiens) (UniProt P00533). The assay can be described thus: EGFR binders on small-molecule microarrays, primary screen, biochemical, small-molecule microarray, 635 nm fluorescence (AID 1104).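 Note: score merges 667 nm emission intensity with spot signal to noise over triplicate slides.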 The conditions noted are these: EGFR binding, higher = more signal.
Epidermal growth factor receptor (Homo sapiens), sequence (P00533 whole entry, looked up): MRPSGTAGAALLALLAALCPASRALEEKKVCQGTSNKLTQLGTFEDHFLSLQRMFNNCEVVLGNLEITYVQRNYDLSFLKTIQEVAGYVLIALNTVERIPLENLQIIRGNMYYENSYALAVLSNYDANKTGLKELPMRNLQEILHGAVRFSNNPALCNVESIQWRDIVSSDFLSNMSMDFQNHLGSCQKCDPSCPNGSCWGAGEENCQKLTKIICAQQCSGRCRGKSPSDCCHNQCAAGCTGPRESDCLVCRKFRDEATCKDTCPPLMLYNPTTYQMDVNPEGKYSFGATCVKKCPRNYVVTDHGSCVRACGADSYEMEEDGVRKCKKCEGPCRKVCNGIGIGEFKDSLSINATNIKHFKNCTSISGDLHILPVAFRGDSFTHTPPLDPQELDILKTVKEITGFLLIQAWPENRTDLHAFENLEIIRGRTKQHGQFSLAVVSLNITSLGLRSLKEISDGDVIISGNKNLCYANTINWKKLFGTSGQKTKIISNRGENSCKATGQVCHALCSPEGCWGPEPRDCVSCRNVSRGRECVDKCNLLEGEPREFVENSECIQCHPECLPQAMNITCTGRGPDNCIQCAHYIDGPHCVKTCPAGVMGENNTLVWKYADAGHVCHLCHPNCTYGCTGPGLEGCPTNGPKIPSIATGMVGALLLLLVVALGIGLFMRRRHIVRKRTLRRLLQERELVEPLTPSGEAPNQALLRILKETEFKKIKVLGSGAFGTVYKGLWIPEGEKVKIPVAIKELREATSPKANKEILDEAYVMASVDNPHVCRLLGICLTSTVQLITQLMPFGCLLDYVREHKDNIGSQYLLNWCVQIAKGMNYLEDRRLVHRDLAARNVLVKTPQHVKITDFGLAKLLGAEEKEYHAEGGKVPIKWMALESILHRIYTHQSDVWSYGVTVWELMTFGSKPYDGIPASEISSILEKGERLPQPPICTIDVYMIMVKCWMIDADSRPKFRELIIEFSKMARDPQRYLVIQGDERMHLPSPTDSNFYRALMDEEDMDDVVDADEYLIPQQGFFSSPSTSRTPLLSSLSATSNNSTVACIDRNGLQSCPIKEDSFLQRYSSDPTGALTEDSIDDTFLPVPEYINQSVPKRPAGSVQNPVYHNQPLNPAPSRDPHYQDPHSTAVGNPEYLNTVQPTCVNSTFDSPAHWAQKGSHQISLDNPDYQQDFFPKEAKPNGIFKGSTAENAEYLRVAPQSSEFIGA
In assay [18] the target is Follistatin-related protein 3 (Homo sapiens) (UniProt O95633). Briefly: FSTL3 binders on small-molecule microarrays, primary screen, biochemical, small-molecule microarray, 635 nm fluorescence (AID 1105).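 Note: score merges emission near 667 nm and signal to noise per printed spot across three slides.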 The conditions noted are these: FSTL3 binding, higher = more signal.
Follistatin-related protein 3 (Homo sapiens), sequence (O95633 whole entry, looked up): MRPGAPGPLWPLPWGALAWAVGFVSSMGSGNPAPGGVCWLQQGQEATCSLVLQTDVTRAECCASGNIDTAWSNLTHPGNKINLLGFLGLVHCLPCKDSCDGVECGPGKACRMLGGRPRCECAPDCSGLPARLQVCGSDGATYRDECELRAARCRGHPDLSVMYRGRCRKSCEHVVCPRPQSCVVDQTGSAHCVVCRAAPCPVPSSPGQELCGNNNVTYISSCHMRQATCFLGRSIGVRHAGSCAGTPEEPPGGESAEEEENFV
For assay [19], the target named is Dickkopf-related protein 1 (Homo sapiens) (UniProt O94907). Briefly: DKK1 binders on small-molecule microarrays, primary screen, biochemical, small-molecule microarray, 635 nm fluorescence scan (AID 1106).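 Note: score merges emission near 667 nm with signal to noise over three replicate slides.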 The note with it: DKK1 binding, higher = more signal.
Dickkopf-related protein 1 (Homo sapiens), sequence (O94907 whole entry, looked up): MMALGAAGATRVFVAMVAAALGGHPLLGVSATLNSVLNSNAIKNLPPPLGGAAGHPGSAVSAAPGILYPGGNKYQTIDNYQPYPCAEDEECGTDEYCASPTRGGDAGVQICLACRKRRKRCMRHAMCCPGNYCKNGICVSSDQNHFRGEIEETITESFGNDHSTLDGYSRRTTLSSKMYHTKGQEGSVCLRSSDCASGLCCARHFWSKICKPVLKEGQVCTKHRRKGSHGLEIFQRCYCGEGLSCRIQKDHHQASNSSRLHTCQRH
For assay [20], the system named is Inhibin beta A chain (activin A). The assay can be described thus: INHBA (activin A) binders on microarrays, primary screen, biochemical, small-molecule microarray, 635 nm fluorescence scan (AID 1107).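 Note: mouse activin A protein probed at 4.33 µg/mL on printed slides; score merges bound-protein fluorescence near 667 nm with spot signal-to-noise.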 The note with it: small-molecule microarray binding, higher = more signal.

The source made the active and inactive calls.

Torsin-1A-interacting protein 2 (Homo sapiens), sequence (Q8NFQ8 whole entry, looked up): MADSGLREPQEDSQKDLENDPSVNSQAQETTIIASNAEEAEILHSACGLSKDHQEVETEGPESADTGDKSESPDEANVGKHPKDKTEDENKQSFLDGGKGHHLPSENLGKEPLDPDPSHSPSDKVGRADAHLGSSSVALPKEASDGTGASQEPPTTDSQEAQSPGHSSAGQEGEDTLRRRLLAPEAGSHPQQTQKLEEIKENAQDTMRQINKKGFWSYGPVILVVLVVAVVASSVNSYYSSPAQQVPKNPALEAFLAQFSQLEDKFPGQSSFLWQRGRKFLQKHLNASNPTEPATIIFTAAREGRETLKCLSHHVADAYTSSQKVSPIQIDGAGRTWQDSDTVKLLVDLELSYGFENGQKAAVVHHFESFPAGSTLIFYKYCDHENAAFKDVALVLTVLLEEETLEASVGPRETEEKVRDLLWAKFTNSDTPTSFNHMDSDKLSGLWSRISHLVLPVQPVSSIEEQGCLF
Neurogenic locus notch homolog protein 3 (Homo sapiens), sequence (Q9UM47 whole entry, looked up): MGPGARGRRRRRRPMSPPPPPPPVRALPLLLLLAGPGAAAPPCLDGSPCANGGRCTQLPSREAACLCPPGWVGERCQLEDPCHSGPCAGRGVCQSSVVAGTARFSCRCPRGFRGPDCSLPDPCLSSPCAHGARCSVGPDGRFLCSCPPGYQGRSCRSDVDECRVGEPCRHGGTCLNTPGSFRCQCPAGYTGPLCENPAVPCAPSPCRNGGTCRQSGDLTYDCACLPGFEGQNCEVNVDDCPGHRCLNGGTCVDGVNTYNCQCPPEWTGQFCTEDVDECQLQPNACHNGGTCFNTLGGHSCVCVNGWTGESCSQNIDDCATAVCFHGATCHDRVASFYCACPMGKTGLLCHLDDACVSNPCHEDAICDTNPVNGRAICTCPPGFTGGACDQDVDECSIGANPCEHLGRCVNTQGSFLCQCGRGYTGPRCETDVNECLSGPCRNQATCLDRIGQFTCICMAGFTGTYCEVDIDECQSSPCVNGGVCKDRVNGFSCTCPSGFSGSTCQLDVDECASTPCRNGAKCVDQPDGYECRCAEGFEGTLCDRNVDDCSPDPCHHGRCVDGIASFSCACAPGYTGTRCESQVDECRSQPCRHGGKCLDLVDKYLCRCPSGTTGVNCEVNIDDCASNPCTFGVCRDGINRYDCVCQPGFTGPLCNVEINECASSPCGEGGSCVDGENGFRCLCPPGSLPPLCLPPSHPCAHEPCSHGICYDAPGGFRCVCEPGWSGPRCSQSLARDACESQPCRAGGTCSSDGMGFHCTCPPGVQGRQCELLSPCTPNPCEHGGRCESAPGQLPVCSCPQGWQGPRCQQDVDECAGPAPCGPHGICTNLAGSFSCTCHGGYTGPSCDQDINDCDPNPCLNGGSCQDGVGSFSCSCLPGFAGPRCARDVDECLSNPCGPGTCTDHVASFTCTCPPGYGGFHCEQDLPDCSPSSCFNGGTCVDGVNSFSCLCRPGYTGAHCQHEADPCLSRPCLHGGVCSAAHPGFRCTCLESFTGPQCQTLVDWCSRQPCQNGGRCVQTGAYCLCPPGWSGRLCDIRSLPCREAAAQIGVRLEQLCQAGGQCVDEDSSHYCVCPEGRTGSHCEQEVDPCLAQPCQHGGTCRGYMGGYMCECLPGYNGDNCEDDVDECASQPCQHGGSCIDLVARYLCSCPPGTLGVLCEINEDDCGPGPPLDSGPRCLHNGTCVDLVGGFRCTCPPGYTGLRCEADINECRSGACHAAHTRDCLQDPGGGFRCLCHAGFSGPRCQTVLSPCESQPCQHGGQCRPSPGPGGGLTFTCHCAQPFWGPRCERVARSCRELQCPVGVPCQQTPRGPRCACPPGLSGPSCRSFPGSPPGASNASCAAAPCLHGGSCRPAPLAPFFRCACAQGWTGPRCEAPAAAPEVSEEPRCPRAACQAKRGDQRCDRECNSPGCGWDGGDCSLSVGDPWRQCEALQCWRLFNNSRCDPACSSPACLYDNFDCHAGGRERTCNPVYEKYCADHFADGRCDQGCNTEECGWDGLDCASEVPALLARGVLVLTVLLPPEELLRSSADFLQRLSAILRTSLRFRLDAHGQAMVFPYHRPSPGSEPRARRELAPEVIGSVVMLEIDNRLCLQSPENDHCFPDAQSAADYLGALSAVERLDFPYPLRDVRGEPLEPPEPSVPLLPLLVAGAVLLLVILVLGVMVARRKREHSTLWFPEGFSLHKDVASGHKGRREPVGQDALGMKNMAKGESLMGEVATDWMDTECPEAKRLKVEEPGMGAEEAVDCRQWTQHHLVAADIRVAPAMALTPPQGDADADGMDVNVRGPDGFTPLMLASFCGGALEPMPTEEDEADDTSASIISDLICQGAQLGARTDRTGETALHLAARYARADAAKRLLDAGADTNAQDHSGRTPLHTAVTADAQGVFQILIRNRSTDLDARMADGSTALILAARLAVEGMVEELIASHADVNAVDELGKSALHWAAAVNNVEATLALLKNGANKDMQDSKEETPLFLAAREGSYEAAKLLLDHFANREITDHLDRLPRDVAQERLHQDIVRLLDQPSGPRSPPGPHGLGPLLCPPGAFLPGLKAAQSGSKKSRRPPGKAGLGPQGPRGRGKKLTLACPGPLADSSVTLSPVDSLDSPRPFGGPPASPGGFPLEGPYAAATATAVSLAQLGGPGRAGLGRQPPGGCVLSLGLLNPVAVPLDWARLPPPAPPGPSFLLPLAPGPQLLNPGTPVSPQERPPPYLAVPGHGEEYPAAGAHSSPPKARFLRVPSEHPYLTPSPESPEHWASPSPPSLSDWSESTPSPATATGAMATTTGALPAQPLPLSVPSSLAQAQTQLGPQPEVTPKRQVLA

Turning to `O=C1O[C@@H](c2ccccc2)[C@@H](c2ccccc2)N2[C@@H](c3ccccc3OCCO)[C@]3(C(=O)Nc4ccc(C#CC5(O)CCCCCC5)cc43)[C@@H](C(=O)NC[C@H](O)c3ccccc3)[C@H]12`, the composite z-score in assay [1] worked out at 1.55; in assay [5], 3.08; in assay [7], 0.161; in assay [8], 1.69; in [9], 1.05; in assay [10] it was 0.146. For the same molecule, the composite z-score came out at 1.06 in [11]; 1.64 in [12]; 0.204 in [13]; 1.3 in assay [15]; 0.868 in [16]; 0.265 in [17]. Also, the composite z-score in assay [18] stood at 1.08; in assay [19] it was 0.283; in assay [20] it was 1. The z-score is 1.77 (inactive) in assay [2]; 1.16 (inactive) in [3]; 4.86 (inactive) in assay [4]; -0.371 (inactive) in [6]; -0.525 (inactive) in [14].
With `[N-]=[N+]=Nc1ccccc1[C@@H]1OC(c2ccc(OCCCO)cc2)=N[C@]1(CCS(=O)(=O)c1ccccc1)C(=O)O`, the composite z-score was 1.56 in assay [1]; 3.39 in [5]; -0.013 in assay [7]; 0.61 in assay [8]; 1.01 in assay [9]; 0.172 in [10]. For the same molecule, the composite z-score in [11] was found to be 1.25; in assay [12], 0.541; in assay [13] it was 0.54; in assay [15], 1.11; in assay [16] it was 1.29; in [17] it was 0.452. The composite z-score amounted to 1.44 in assay [18], 0.227 in assay [19] and 1.31 in [20]. The z-score in assay [2] is 1.57 (inactive); in assay [3], -3.97 (inactive); in [4], -1.63 (inactive); in [6], 0.777 (inactive); in [14] it was -1.27 (inactive).
Regarding `Cc1ccccc1/C=C/C=O`, the composite z-score was -1.47 in [1]; -0.672 in assay [5]; -0.13 in assay [7]; -0.13 in assay [8]; -1.63 in assay [9]; -0.307 in assay [10]. Moreover, the composite z-score in assay [11] is 0.939; in [12], -0.275; in [13], 0.297; in assay [15], -0.435; in assay [16], -1.09; in assay [17] it was -0.813. Besides, the composite z-score is -0.303 in [18], -0.243 in assay [19] and 0.612 in assay [20]. In addition, the z-score is -1.01 (inactive) in [2]; -3.42 (inactive) in assay [3]; -0.402 (inactive) in [4]; 0.35 (inactive) in assay [6]; -0.0672 (inactive) in [14].
On to `COC(=O)[C@@]1(Cc2ccc(F)cc2)[C@H]2c3cc(C(=O)N(C)C)n(CCc4c[nH]c5ccc(OC)cc45)c3C[C@H]2CN1C(=O)c1ccccc1`, for which the composite z-score in [1] was 0.84; in [5] it was 3.17; in assay [7], 0.809; in assay [8] it was -0.682; in [9], 0.0599; in assay [10], 0.341. For the same molecule, the composite z-score in [11] is -0.138; in assay [12], 1.76; in assay [13], 1.31; in assay [15], -0.162; in assay [16] it was 0.27; in assay [17], -0.446. For the same molecule, the composite z-score was -0.108 in assay [18], -1.73 in assay [19] and 0.812 in assay [20]. In addition, the z-score in assay [2] is 0.12 (inactive); in assay [3], -0.331 (inactive); in [4], 0.342 (inactive); in assay [6], -1.47 (inactive); in assay [14] it was -2.71 (inactive).
In the case of `Cc1ccc(S[C@]2(C(=O)NCCCN(C)C)CC(=O)N(Cc3ccccc3)[C@@H]2c2ccc(CO)cc2)cc1`, the composite z-score is 1.25 in [1]; 2.01 in assay [5]; 0.555 in [7]; -0.511 in assay [8]; -0.631 in assay [9]; -0.152 in assay [10]. Further, the composite z-score in assay [11] is -1.43; in assay [12], 0.938; in [13] it was 1.15; in [15], -1.01; in assay [16] it was -0.726; in assay [17] it was -1.03. In addition, the composite z-score in assay [18] was -1.26; in assay [19], -0.909; in [20], 0.591. The z-score in assay [2] was -0.933 (inactive); in [3] it was -1.18 (inactive); in assay [4], -1.03 (inactive); in [6] it was -0.0465 (inactive); in assay [14], -0.522 (inactive).

The record behind these values is PubChem BioAssay.
